# According to PubChem BioAssay (EPA / NIEHS):
# “And” between values parts separate entries of the source, which are not always exact repeats. Equal values may be shown once. Inconclusive results are not listed. The source made the active and inactive calls. The calls were made as follows: active = hit-call score of the fitted dose curve at least 0.9, where 1 is the maximum; inconclusive = response in the unintended direction; inactive = score below 0.9.
# Molecular target: human Epidermal Growth Factor Receptor (EGFR), EGFR (gene 1956) (UniProt P00533)
# Assay: NVS_ENZ_hEGFR: NovaScreen (NVS) Enzymatic Assay for human Epidermal Growth Factor Receptor (EGFR) (AID 2283151)
# Description: NVS_ENZ_hEGFR is a biochemical, single-readout assay that uses extracted gene-proteins in a cell-free assay. Measurements were taken 1 hour after chemical dosing in a 384-well plate.NVS_ENZ_hEGFR is one of one assay component(s) measured or calculated from the NVS_ENZ_hEGFR assay. It is designed to make measurements of enzyme activity, a form of enzyme reporter, as detected with fluorescence intensity signals by Fluorescence and electrophoretic mobility shift technology.Data from the assay component NVS_ENZ_hEGFR was analyzed into 1 assay endpoint. This assay endpoint, NVS_ENZ_hEGFR, was analyzed in the positive analysis fitting direction relative to DMSO as the negative control and baseline of activity. Using a type of enzyme reporter, loss-of-signal activity can be used to understand changes in the enzymatic activity as they relate to the gene EGFR. Furthermore, this assay endpoint can be referred to as a primary readout, because this assay has produced multiple assay endpoints where this one serves a enzymatic activity function. To generalize the intended target to other relatable targets, this assay endpoint is annotated to the kinase intended target family, where the subfamily is receptor tyrosine kinase.
# Binding assays used specific radioligands (tritiated, iodinated) with non-radioactive competitive displacement ligands in agonist or antagonist protocols (as indicated) and various reference compounds and inhibitors to titrate specific binding to receptors and transporters. Most enzyme assays (CYPs, kinases, phosphatases, proteases, HDACs) used recombinant protein and specific substrates (fluorescence mostly, some colorimetric and radioactive) and inhibitors, followed by a biochemical separation of substrate and product. All assays for the biochemical HTS were initially run in duplicate at a single concentration (10 uM for CYP450 assays and 25 uM for all others). Assay-chemical combinations meeting a pre-defined threshold (e.g., 30% inhibition and other criteria defined below) were then run in singleton concentration-response format with maximum concentration of 20 uM for CYPs and 50 uM for all others. Each assay was run with positive and negative controls, and concurrent controls on every plate. The follow-up (secondary) screen tested active chemical-pairs in concentration series, as well as a few additional assays not tested in the primary screen, some selected negative inactives, and several cases re-run in the concentration series for confirmatory purposes.
# human Epidermal Growth Factor Receptor (EGFR), EGFR (gene 1956), sequence (P00533 whole entry, looked up): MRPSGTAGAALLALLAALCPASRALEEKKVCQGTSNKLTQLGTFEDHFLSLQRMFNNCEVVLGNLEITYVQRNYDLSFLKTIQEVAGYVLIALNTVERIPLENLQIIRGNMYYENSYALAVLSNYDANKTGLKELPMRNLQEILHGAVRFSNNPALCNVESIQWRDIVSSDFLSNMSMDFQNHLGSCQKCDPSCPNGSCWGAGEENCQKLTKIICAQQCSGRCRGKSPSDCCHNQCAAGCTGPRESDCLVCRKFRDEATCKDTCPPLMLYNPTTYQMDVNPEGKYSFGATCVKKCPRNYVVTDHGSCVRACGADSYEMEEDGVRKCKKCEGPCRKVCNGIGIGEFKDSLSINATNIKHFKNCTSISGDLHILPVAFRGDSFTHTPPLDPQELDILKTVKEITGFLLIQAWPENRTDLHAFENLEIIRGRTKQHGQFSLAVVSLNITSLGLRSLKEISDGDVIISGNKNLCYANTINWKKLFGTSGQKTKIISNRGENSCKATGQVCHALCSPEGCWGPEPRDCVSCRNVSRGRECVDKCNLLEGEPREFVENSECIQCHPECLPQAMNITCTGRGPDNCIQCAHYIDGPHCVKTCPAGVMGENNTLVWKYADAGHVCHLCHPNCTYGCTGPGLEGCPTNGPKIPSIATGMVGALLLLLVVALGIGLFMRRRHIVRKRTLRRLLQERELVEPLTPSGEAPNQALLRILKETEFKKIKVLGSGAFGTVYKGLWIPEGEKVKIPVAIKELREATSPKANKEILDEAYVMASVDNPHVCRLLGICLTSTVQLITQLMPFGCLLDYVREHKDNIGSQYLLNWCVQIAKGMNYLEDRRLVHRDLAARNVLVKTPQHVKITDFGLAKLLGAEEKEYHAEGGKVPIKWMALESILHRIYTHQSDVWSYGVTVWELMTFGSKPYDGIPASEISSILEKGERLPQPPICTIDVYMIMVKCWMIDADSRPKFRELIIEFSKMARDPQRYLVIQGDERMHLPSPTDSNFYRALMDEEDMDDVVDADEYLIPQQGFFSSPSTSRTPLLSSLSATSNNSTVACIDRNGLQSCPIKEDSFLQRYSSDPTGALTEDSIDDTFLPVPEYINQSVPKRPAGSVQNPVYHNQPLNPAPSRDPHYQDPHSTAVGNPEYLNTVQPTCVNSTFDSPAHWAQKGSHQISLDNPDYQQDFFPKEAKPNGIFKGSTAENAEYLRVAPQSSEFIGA
Structure (SMILES),outcome,AC50
CC/C(=C(/CC)c1ccc(O)cc1)c1ccc(O)cc1,inactive,–
O=C(OCCCCCOC(=O)c1ccccc1)c1ccccc1,inactive,–
CC(C)CCCCCCOC(=O)C1CCCCC1C(=O)OCCCCCCC(C)C (stereo not given),inactive,–
Nc1ccc2c(c1)C(=O)c1ccccc1C2=O,inactive,–
CN(C)C(=O)NC1(c2ccccc2)CCN(CCC[C@]2(c3ccc(Cl)c(Cl)c3)CCCN(C(=O)c3ccccc3)C2)CC1,inactive,–
N#C[C@@H]1CC(F)(F)CN1C(=O)CNC1CC2CCC(C1)N2c1ncccn1 (stereo not given in full),inactive,–
CC(=O)Oc1ccccc1C(=O)O,inactive,–
O=C(O)c1cc(N=Nc2ccc(S(=O)(=O)Nc3ccccn3)cc2)ccc1O,–,3.95 µM (active)
Cc1ccc(N)cc1O,inactive,–
CC(C)CCCCCCc1ccc(O)cc1,inactive,–
NCCO,inactive,–
CN1C(=O)N(c2ccccc2Br)Cc2cnc(Nc3ccc4c(c3)OCC(CO)O4)nc21 (stereo not given),–,0.00229 µM (active)
O=C(O)c1[nH]n(-c2ccc(S(=O)(=O)O)cc2)c(=O)c1N=Nc1ccc(S(=O)(=O)O)cc1,inactive,–
CCCCCCCC/C=C\CCCCCCCC(=O)OC[C@@H](O)[C@H]1OC[C@H](O)[C@H]1O,inactive,–
O=C(Oc1ccccc1)c1cccc(C(=O)Oc2ccccc2)c1,inactive,–
O=C(O)Cc1cc(I)c(Oc2cc(I)c(O)c(I)c2)c(I)c1,inactive,–
COc1cc(C(=O)NC2CCN(C)CC2)ccc1Nc1ncc2c(n1)N(C1CCCC1)CC(F)(F)C(=O)N2C,–,12.2 µM (active)
S=C(S)NCCNC(=S)S.[Mn+2].[S-]C([S-])=NCCN=C([S-])[S-].[Zn+2],–,9.13 µM (active) and 9.55 µM (active) and 21.4 µM (active)

Structure (SMILES),outcome,AC50
CCN(Cc1cccc(S(=O)(=O)O)c1)c1ccc(C(=C2C=CC(=[N+](CC)Cc3cccc(S(=O)(=O)O)c3)C=C2)c2ccccc2S(=O)(=O)[O-])cc1,–,12.1 µM (active)
Cc1ncc([C@@H](CCCCCCc2ccc3c(n2)NCCC3)CC(=O)O)cn1,inactive,–
O=C(O)Cc1cc(I)c(Oc2ccc(O)c(I)c2)c(I)c1,inactive,–
FC(F)(F)C(F)(F)C(F)(F)C(F)(F)C(F)(F)C(F)(F)CCI,inactive,–
O=C(O)c1cccc(Oc2ccccc2)c1,inactive,–
CCCCCCCCCCCCc1ccccc1S(=O)(=O)O,–,12.6 µM (active)
CCCCCCC(CCCCCCCCCCC(=O)OCC(COC(C)=O)OC(C)=O)OC(C)=O (stereo not given),inactive,–
O=C(c1ccc(O)cc1O)c1ccc(O)cc1O,–,25 µM (active)
COC(=O)[C@H]1[C@H]2C[C@@H]3c4[nH]c5cc(OC)ccc5c4CCN3C[C@H]2C[C@@H](OC(=O)c2cc(OC)c(OC)c(OC)c2)[C@@H]1OC,inactive,–
CCCC(CCC)C(=O)O,inactive,–
COc1c(Cl)ccc(Cl)c1C(=O)O,inactive,–
CCO[Si](CCCNC(N)=O)(OCC)OCC,inactive,–
Cc1ccc2ncccc2c1,inactive,–
CCc1c(C(=O)NN2CCCCC2)nn(-c2ccc(Cl)cc2Cl)c1-c1ccc(Br)cc1,inactive,–
NC=O,inactive,–
CC(C)(c1ccc(O)cc1)c1ccc(O)cc1,inactive,–
O=c1[nH]cnc2c1ncn2[C@H]1CC[C@@H](CO)O1,inactive,–
